# About 79,000 compounds went through this panel and 15% of them were active in at least one assay; those are over-represented in the sample as a whole. Values without a mark were called inactive. Activity calls are given as the source filed them. Rule as the data show it: active = growth inhibition above about 70%; inactive = the rest.
# Experiments:
# [1] = NCI Yeast Anticancer Drug Screen. Data for the rad52 strain (AID 147);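 also: 0% = growth of vehicle-treated control cultures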; details: S. cerevisiae rad52 mutant growth inhibition, active compounds read high
# Method in brief: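 Vehicle-treated cultures served as the reference for growth inhibition of compound-exposed yeast bearing a DNA repair mutation.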
# [2] = NCI Yeast Anticancer Drug Screen. Data for the wt1 strain (AID 149);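 also: 0% = growth of vehicle-treated wt1 cultures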; details: S. cerevisiae wt1 strain (SPY 50644) growth inhibition, active compounds read high
# Method in brief: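 wt1 strain grown with compound or vehicle; inhibition taken from the growth difference.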
# [3] = NCI Yeast Anticancer Drug Screen. Data for the rad50EPP+ strain (AID 151);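 also: 0% = growth of vehicle-treated control cultures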; details: S. cerevisiae rad50 mutant strain, active compounds read high
# Method in brief: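 In this screen, rad50EPP+ yeast were exposed to compounds. Growth inhibition was scored against vehicle-treated controls.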
# [4] = NCI Yeast Anticancer Drug Screen. Data for the mgt1 strain (AID 153); details: S. cerevisiae mgt1 mutant growth inhibition, active compounds read high
# Method in brief: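 mgt1 strain exposed; growth vs vehicle control recorded as inhibition.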
# [5] = NCI Yeast Anticancer Drug Screen. Data for the rad50 strain (AID 155);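 also: 0% = growth of vehicle-only cultures of the same strain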; details: S. cerevisiae rad50 strain growth inhibition, active compounds read high
# Method in brief: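 DNA repair mutant yeast, compound exposure, growth read-out; inhibition is taken relative to vehicle.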
# [6] = NCI Yeast Anticancer Drug Screen. Data for the mec2-1 strain (AID 157); details: S. cerevisiae mec2-1 strain, active compounds read high
# Method in brief: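 Vehicle-treated cultures served as reference for growth inhibition of compound-exposed mec2-1 yeast.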
# [7] = NCI Yeast Anticancer Drug Screen. Data for the rad14 strain (AID 159);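 also: 0% = growth of vehicle-treated control cultures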; details: S. cerevisiae rad14 strain growth inhibition, active compounds read high
# Method in brief: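 DNA repair-defective yeast, compound-exposed; % growth inhibition derived by comparison with vehicle-treated controls.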
# [8] = NCI Yeast Anticancer Drug Screen. Data for the sgs1 mgt1 strain (AID 161);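 also: 0% = growth of cultures given vehicle only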; details: S. cerevisiae sgs1 mgt1 strain, active compounds read high
# Method in brief: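 Mutant yeast exposed to compound; growth scored against vehicle-only wells.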
# [9] = NCI Yeast Anticancer Drug Screen. Data for the CLN2oe strain (AID 163);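 also: 0% = growth of vehicle-only control cultures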; details: S. cerevisiae CLN2oe strain, active compounds read high
# Method in brief: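 Inhibition relative to vehicle-treated yeast is reported. Cells: strain with genetic alteration in cell-cycle control, grown with compound.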
# [10] = NCI Yeast Anticancer Drug Screen. Data for the cln2 rad14 strain (AID 165);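 also: 0% = growth equal to vehicle treated cultures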; details: S. cerevisiae cln2 rad14 strain, active compounds read high
# Method in brief: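 Each compound was tested on cln2 rad14 yeast. Inhibition of growth was calculated against vehicle-exposed controls.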
# [11] = NCI Yeast Anticancer Drug Screen. Data for the bub3 strain (AID 167); details: S. cerevisiae bub3 mutant strain, active compounds read high
# Method in brief: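 In this screen, a yeast mutant lacking normal mitotic checkpoint function is challenged with compound. Relative growth versus vehicle gives the inhibition value.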
# [12] = NCI Yeast Anticancer Drug Screen. Data for the wt2 strain (AID 169);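 also: 0% = growth of vehicle-treated yeast cultures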; details: S. cerevisiae wt2 strain growth inhibition, active compounds read high
# Method in brief: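 Inhibition of yeast growth was determined after compound treatment, normalised to controls receiving only vehicle.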
# [13] = NCI Yeast Anticancer Drug Screen. Data for the mlh1 strain (AID 171);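 also: 0% = growth of vehicle-treated control cultures of the same strain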; details: S. cerevisiae mlh1 strain growth inhibition, active compounds read high
# Method in brief: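 Vehicle-normalised growth inhibition of a repair- or checkpoint-altered yeast strain following compound treatment.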
# [14] = NCI Yeast Anticancer Drug Screen. Data for the sgs1 strain (AID 173);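 also: 0% = growth of vehicle-only control cultures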; details: S. cerevisiae sgs1 mutant, active compounds read high
# Method in brief: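 Screen format: yeast with repair or checkpoint alterations, compound exposure, growth read relative to vehicle.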
# [15] = NCI Yeast Anticancer Drug Screen. Data for the mlh1 rad18 strain (AID 175); details: S. cerevisiae mlh1 rad18 strain growth inhibition, active compounds read high
# Method in brief: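 Vehicle-treated cultures served as the reference for growth inhibition in a yeast strain carrying DNA damage repair alterations exposed to each compound.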
# [16] = NCI Yeast Anticancer Drug Screen. Data for the rad18 strain (AID 177); details: S. cerevisiae rad18 mutant growth inhibition, active compounds read high
# Method in brief: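 Test articles were incubated with altered yeast defective in DNA damage repair. Results are given as inhibition of growth versus vehicle.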
# [17] = at 5.0 µM (retest, dose inferred, filed as 0.5)
# [18] = at 50.0 µM (retest, dose inferred, filed as 5.0)
structure (smiles),measurement,setting,value
O=C(Cc1ccccc1)NNc1nc(NNC(=O)c2ccncc2)nc(Nc2ccc([N+](=O)[O-])cc2)n1,growth inhibition,[1]; at 1.2 µM,23%
same,growth inhibition,[1]; at 3.7 µM,29%
same,growth inhibition,[1]; at 11.0 µM,68%
same,growth inhibition,[1]; at 33.0 µM,59%
same,growth inhibition,[1]; at 100.0 µM,54%
same,growth inhibition,[2]; at 1.2 µM,-81%
same,growth inhibition,[2]; at 3.7 µM,3%
same,growth inhibition,[2]; at 11.0 µM,12%
same,growth inhibition,[2]; at 33.0 µM,19%
same,growth inhibition,[2]; at 100.0 µM,17%
same,growth inhibition,[3]; at 1.2 µM,4%
same,growth inhibition,[3]; at 3.7 µM,10%
same,growth inhibition,[3]; at 11.0 µM,11%
same,growth inhibition,[3]; at 33.0 µM,11%
same,growth inhibition,[3]; at 100.0 µM,-3%
same,growth inhibition,[4]; at 1.2 µM,4%
same,growth inhibition,[4]; at 3.7 µM,13%
same,growth inhibition,[4]; at 11.0 µM,52%
same,growth inhibition,[4]; at 33.0 µM,62%
same,growth inhibition,[4]; at 100.0 µM,56%
same,growth inhibition,[5]; at 1.2 µM,2%
same,growth inhibition,[5]; at 3.7 µM,9%
same,growth inhibition,[5]; [17],8%
same,growth inhibition,[5]; at 11.0 µM,21%
same,growth inhibition,[5]; at 33.0 µM,25%
same,growth inhibition,[5]; [18],54%
same,growth inhibition,[5]; at 50.0 µM,71.5% (active)
same,growth inhibition,[5]; at 100.0 µM,21%
same,growth inhibition,[6]; at 1.2 µM,3%
same,growth inhibition,[6]; at 3.7 µM,9%
same,growth inhibition,[6]; [17],3%
same,growth inhibition,[6]; at 11.0 µM,27%
same,growth inhibition,[6]; at 33.0 µM,34%
same,growth inhibition,[6]; [18],18%
same,growth inhibition,[6]; at 50.0 µM,47%
same,growth inhibition,[6]; at 100.0 µM,23%
same,growth inhibition,[7]; at 1.2 µM,-3%
same,growth inhibition,[7]; at 3.7 µM,2%
same,growth inhibition,[7]; at 11.0 µM,12%
same,growth inhibition,[7]; at 33.0 µM,14%
same,growth inhibition,[7]; at 100.0 µM,11%
same,growth inhibition,[8]; [17],0%
same,growth inhibition,[8]; [18],41%
same,growth inhibition,[8]; at 50.0 µM,87.3% (active)
same,growth inhibition,[9]; at 1.2 µM,-8%
same,growth inhibition,[9]; at 3.7 µM,-4%
same,growth inhibition,[9]; at 11.0 µM,8%
same,growth inhibition,[9]; at 33.0 µM,11%
same,growth inhibition,[9]; at 100.0 µM,7%
same,growth inhibition,[10]; [17],42%
same,growth inhibition,[10]; [18],3%
same,growth inhibition,[10]; at 50.0 µM,64.3%
same,growth inhibition,[11]; at 1.2 µM,-2%
same,growth inhibition,[11]; at 3.7 µM,-4%
same,growth inhibition,[11]; [17],6%
same,growth inhibition,[11]; at 11.0 µM,11%
same,growth inhibition,[11]; at 33.0 µM,17%
same,growth inhibition,[11]; [18],40%
same,growth inhibition,[11]; at 50.0 µM,77.7% (active)
same,growth inhibition,[11]; at 100.0 µM,15%
same,growth inhibition,[12]; at 1.2 µM,-3%
same,growth inhibition,[12]; at 3.7 µM,10%
same,growth inhibition,[12]; at 11.0 µM,41%
same,growth inhibition,[12]; at 33.0 µM,57%
same,growth inhibition,[12]; at 100.0 µM,61%
same,growth inhibition,[13]; at 1.2 µM,-3%
same,growth inhibition,[13]; at 3.7 µM,8%
same,growth inhibition,[13]; at 11.0 µM,42%
same,growth inhibition,[13]; at 33.0 µM,58%
same,growth inhibition,[13]; at 100.0 µM,55%
same,growth inhibition,[14]; at 1.2 µM,10%
same,growth inhibition,[14]; at 3.7 µM,32%
same,growth inhibition,[14]; at 11.0 µM,63%
same,growth inhibition,[14]; at 33.0 µM,69%
same,growth inhibition,[14]; at 100.0 µM,64%
same,growth inhibition,[15]; [17],7%
same,growth inhibition,[15]; [18],36%
same,growth inhibition,[15]; at 50.0 µM,86.2% (active)
same,growth inhibition,[16]; at 1.2 µM,9%
same,growth inhibition,[16]; at 3.7 µM,26%
same,growth inhibition,[16]; at 11.0 µM,50%
same,growth inhibition,[16]; at 33.0 µM,57%
same,growth inhibition,[16]; at 100.0 µM,49%
